The list is not random: actives were taken first. Their share in the collection is about 0.34%.
AID504770: E. coli YBA685 growth inhibition, screen for V. cholerae RctB inhibitors; AID 504770; z-score (test concentration not listed); E. coli YBA685 rctB-dependent plasmid, OD600 growth, 3 h; active compounds read low; actives 0.27% (n = 130,000); in the data active means z-score below about -2, passing the limit was not always enough
CapD inh: inhibitors of Bacillus anthracis CapD enzyme. purified CapD enzyme, fluorescence intensity read-out; active compounds read low. z-score (test concentration not listed). actives 0.23% (n = 140,000); in the data active means z-score mostly below about -2.9, no sharp cut-off; inactive means mostly above about -1.9
* hit, by the source's call; . = not tested or not shown.

SMILES	AID504770	CapD inh
CN(C)C(=O)/C(=C/C=C/c1ccccc1)NC(=O)c1ccccc1	0.75	-3.1
CCCN1CCN(C(=O)c2sc3nc4n(c(=O)c3c2C)CCCC4)CC1	-0.3	0.71
CC(=O)N1C(=O)c2ccc([N+](=O)[O-])cc2C1=O	.	-0.65
O=c1[nH]c(CSc2ncccn2)nc2ccccc12	1.25	.
COc1ccc(C(=O)Nc2nccs2)c(F)c1	-2.95*	.
CCc1cccc(NC(=O)C2COc3ccccc3O2)c1 (configuration not stated)	-0.3	.
COCCNC(=O)c1ccc(C(=O)NCCOC)cc1	0.3	0.13
COc1ccc(C(=O)C[n+]2ccccc2)cc1CSc1ccc(Cl)cc1	.	0.205
CC(=O)N1C(=O)c2ccccc2C1=O	.	-5.4*
O=C(CC(C(=O)O)N(Cc1ccccc1)Cc1ccccc1)c1ccc(Cl)cc1 (configuration not stated)	-2.85*	-0.06
O=C(Oc1c(Cl)cc(Cl)c2cccnc12)c1cccs1	.	0.34
N#CC12c3ccccc3C(c3ccccc31)C1C(=O)N(Cc3ccccc3)C(=O)C12 (configuration not stated)	.	-0.245
COc1ccc(-n2nc(C(=O)N(C)c3ccccc3)c3c4ccccc4n(C)c3c2=O)cc1	1.8	-4.31*
O=C(Nc1ccccc1)c1csc2ccc(Cl)cc12	1.35	-0.795
Fc1cccc(Cl)c1COn1c(-c2ccccc2)nc2ccccc21	.	0.725
Cc1cc2c(cc1S(=O)(=O)NCCC1=CCCCC1)n(C)c(=O)c(=O)n2C	-1.5	1.6
CC1(C)CC(=O)c2sc3nc(-c4ccc(Br)cc4)cn3c2C1	-0.1	-0.045
O=C(NCc1nnc(SCc2ccc(Br)cc2)n1-c1ccc(F)cc1)c1ccco1	-0.2	.
CC1(C)OC(=O)N(CCCN2CCOCC2)C1(C)O (configuration not stated)	0.7	0.205
O=C(O)CCCCc1cccs1	-0.9	1.4
O=C(NCc1cccs1)c1cc(NS(=O)(=O)c2ccc(F)cc2)ccn1	-0.35	0.165
COc1cc2c3nc4n(c(=O)c3n(CC(=O)NC3CCCC3)c2cc1OC)CCS4	-0.85	.
CC1COc2c(N3CCN(C)CC3)c(F)cc3c(=O)c(C(=O)O)cn1c23 (configuration not stated)	-5.15*	0.435
CCOC(=O)c1c(C)c(C(=O)NC2CCCCC2)c(C)n1C	-0.75	-0.795
c1coc(CNc2nc(C34CC5CC(CC(C5)C3)C4)cs2)c1	0.7	.
SMILES	AID504770	CapD inh
CC(C)(O/N=C(/C(=O)N[C@@H]1C(=O)N2C(C(=O)[O-])=C(C[n+]3ccccc3)CS[C@H]12)c1csc(N)n1)C(=O)O	.	1.52
CC1CCc2cc(F)cc3c(=O)c(C(=O)O)cn1c23 (configuration not stated)	-3.35*	0.26
O=C(O)c1cc2cccc([N+](=O)[O-])c2[nH]1	.	-4.63*
Cc1ccc(S(=O)(=O)Cc2nc(-c3ccc(C(=O)NC(C)C)cc3)oc2C)cc1	0.2	4.79
COc1ccc(Cn2c(CCC(=O)NC3CCCC3)nc3cccnc32)cc1	0	0.43
Cn1c(=O)c2sccc2n2c(CCCC(=O)NCCc3ccc(Cl)cc3)nnc12	-0.9	-0.37
S=c1c2c(nc3nc[nH]n13)CCC2	-0.5	-5.7*
O=C(c1cc(-c2ccco2)on1)N(C1CCCCC1)C1CCCCC1	-0.1	9.57
Cc1cccc(C(=O)Nc2nccs2)c1	-3.15*	0.385
CN1C(=O)NC(=O)/C(=C\C=C\c2ccco2)C1=O	-0.15	-0.495
CN(C)c1ccc(NC(=O)C23CC4CC(C2)CC(n2cnc(Cl)n2)(C4)C3)cc1	-0.5	0.16
NCCNCC1COC2(CCCCCCCCCCC2)O1 (configuration not stated)	-2.85*	0.09
CN(C)/C=C1\CCCc2ccccc2C1=O	0.2	-4.12*
Cc1cc2[nH]c(=O)c(=O)[nH]c2cc1S(=O)(=O)N1CCCCC1	-2.55*	28.4
CC(=O)c1ccc(N2CCN(c3ncnc4c3cnn4-c3ccccc3)CC2)cc1	.	1.28
N=C(N)Sc1cn(Cc2ccccc2)c2ccccc12	-1.05	-4.82*
Oc1ccc(Cl)cc1Sc1cc(Cl)ccc1O	-7.1*	0.585
O=C(O)c1cn2c3c(cccc3c1=O)CC2	0.05	9.75
O=C(NCCCN1CCCC1)c1cc2cc3ccc(Cl)cc3nc2o1	0.75	-0.335
CC(=O)CC(=O)c1c(C)[nH]n(-c2ccccc2)c1=O	.	-0.735
Nc1cc(CCCC(=O)O)sc1CCCC(=O)O	-0.2	-10.3*
CCOC(=O)c1c(C)n(-c2ccccc2)c2c1cc(OC(=O)c1ccc([N+](=O)[O-])cc1)c1ccccc12	.	-0.26
O=C(Oc1c(Cl)cc(Cl)c2cccnc12)c1ccco1	-3.35*	0
O=C(Cn1c(=O)n(Cc2ccco2)c(=O)c2sc3ccccc3c21)NCc1ccccc1	-1	8.69
COc1cccc(OCC(=O)Nc2ccc(OC(C)=O)cc2C(=O)O)c1	-1.1	-10.2*
SMILES	AID504770	CapD inh
O=C(COC(=O)c1n[nH]c2ccccc12)Nc1ccccc1	0.05	2.88
CCS(=O)(=O)NCC1COC2(CCCCC2)O1 (configuration not stated)	0.5	.
CCCCC(=O)NCc1ccc2[nH]c3c(c2c1)CCCC3	0.65	-0.645
C/C(=N\NC(=O)COc1cccc(Br)c1)c1ccco1	-0.5	.
COc1cc(NC(=O)CN2C(=O)CCC2=O)cc(OC)c1OC	-0.25	.
Cc1ccc2c(c1)c(=O)c1ccccc1n2CC(=O)Nc1cc(Oc2ccccc2)cc([N+](=O)[O-])c1	.	1.5
CCCCn1c(O)c(C#N)c(C)c(N=Nc2ccc(OC)cc2)c1=O	-0.95	-0.255
O=C(O)c1ccc2c(c1)C(=O)NC2=O	-0.75	.
O=C(Nc1ccc(-c2nc3ccccc3o2)cc1)c1ccc(S(=O)(=O)N2CCc3ccccc3C2)cc1	.	11.3
N#CC(C#N)=Cc1cc(-c2ccccc2)n(-c2ccc([N+](=O)[O-])cc2)c1-c1ccccc1	.	0.21
O=[N+]([O-])c1ccc(N2CCCC2)c2nonc12	.	-0.015
CC1CS/C(=C(/C(=O)O)C(=O)/C=C/c2cccc(O)c2)S1 (configuration not stated)	0	-5.43*
CSC1=N/C(=C/c2cccs2)C(=O)N1	-0.2	-4*
CC1CN(C(=O)CCC(=O)O)CC(C)O1 (configuration not stated)	-0.85	-0.185
O=C(OC1CSc2nc3ccccc3n2C1)c1ccccc1Cl (configuration not stated)	1.95	.
CC(C)Cn1cc(C(=O)NCc2cccnc2)c2c3ccccc3n(C)c2c1=O	0.6	46.7
CCOC(=O)c1ccc(N=C=S)cc1	-2.15*	.
O=C1c2ccccc2-c2n[nH]c(=S)nc21	-2.6*	.
COc1cc(C2Nc3ccc4ccccc4c3C3=C2C(=O)CC(C)(C)C3)ccc1OCc1ccccc1 (configuration not stated)	.	96
COc1ccc(N(C(=O)c2ccncc2)S(=O)(=O)c2cccs2)cc1	1.05	-8.48*
O=C(ON1C(=O)CCC1=O)c1ccccc1Cl	0.1	-0.13
CSC1=N/C(=C/c2ccco2)C(=O)N1	1.65	-2.93
Cc1cc2ncc(C(=O)/C=C/N(C)C)c(C)n2n1	0.25	-5.12*
O=C(O)C(C(=O)/C=C/c1ccccc1)=C1SCS1	-1	.
CCCCC(=O)Nc1cccc2nsnc12	0.1	-1.35
OC1C2CC3CC(C2)CC1C3 (configuration not stated)	0.05	.

High-throughput results: PubChem, ICCB-Longwood Screening Facility, Harvard Medical School
